In PubChem BioAssay (NCI):
This is part of a sample that, as a whole, favours compounds with a hit. Of some 79,000 tested, about 15% had one in any assay. Calls of active or inactive are those of the source. No stated cut-off is given here; in the data, active means growth inhibition above about 70%; inactive means the rest.

Key:
[1] = NCI Yeast Anticancer Drug Screen. Data for the rad50 strain (AID 155);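 further: 0% = growth of vehicle-only cultures of the same strain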; details: S. cerevisiae rad50 strain growth inhibition; at 50.0 µM; active compounds read high
In short: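 Cells are treated with compound, grown, and their growth is then scored against vehicle-only cultures of the same repair-deficient yeast strain.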

[2] = NCI Yeast Anticancer Drug Screen. Data for the mec2-1 strain (AID 157); details: S. cerevisiae mec2-1 strain, at 50.0 µM, active compounds read high
In short: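 Compounds were applied to mec2-1 yeast cells. Their growth was then compared with that of vehicle-treated cultures to give growth inhibition.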

[3] = NCI Yeast Anticancer Drug Screen. Data for the sgs1 mgt1 strain (AID 161);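 further: 0% = growth of cultures given vehicle only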; details: S. cerevisiae sgs1 mgt1 strain, at 50.0 µM, active compounds read high
In short: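 Yeast cells carrying a defined DNA-repair defect were exposed to test compounds. Growth inhibition was measured relative to vehicle-treated controls.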

[4] = NCI Yeast Anticancer Drug Screen. Data for the cln2 rad14 strain (AID 165);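 further: 0% = growth equal to vehicle treated cultures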; details: S. cerevisiae cln2 rad14 strain, at 50.0 µM, active compounds read high
In short: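 Strain: cln2 rad14 yeast, altered in cell cycle control and DNA damage repair. Read-out: growth inhibition vs vehicle.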

[5] = NCI Yeast Anticancer Drug Screen. Data for the bub3 strain (AID 167); details: S. cerevisiae bub3 mutant strain, at 50.0 µM, active compounds read high
In short: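 Part of a panel of yeast mutants defective in DNA damage repair or cell cycle regulation. Each strain is grown with compound, and inhibition is calculated relative to solvent-treated cultures.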

[6] = NCI Yeast Anticancer Drug Screen. Data for the mlh1 rad18 strain (AID 175); details: S. cerevisiae mlh1 rad18 strain growth inhibition; at 50.0 µM; active compounds read high
In short: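 A repair-deficient yeast strain is exposed to test compound, and growth is scored relative to vehicle-treated controls.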

Measured: growth inhibition

CCOC#CCCOCc1ccccc1
inactive: [1] -28.9% | [2] -46.2% | [3] -5.25% | [4] -1.65% | [5] -11% | [6] -16.6%

CN(Cc1ccccc1)C(=O)c1ccc(Cl)cc1
inactive: [1] -1.35% | [2] 3.75% | [3] 6.25% | [4] 0.6% | [5] 1.25% | [6] -0.1%

O=c1c2ccccc2oc2cc([N+](=O)[O-])cc([N+](=O)[O-])c12
inactive: [1] -15.9% | [2] -16.2% | [3] -14.4% | [4] 38.4% | [5] 0.9% | [6] -60.6%

Cn1ncnc1CCc1ccccc1
inactive: [1] -10.3% | [2] -3.9% | [3] -40.5% | [4] -4.55% | [5] -14% | [6] -21.1%

CNC(=O)c1ccccc1N=NN(C)C
inactive: [1] -0.65% | [2] 19.4% | [3] 4.05% | [4] 13.7% | [5] 15.7% | [6] 40.5%

CC(=O)c1ccccc1[N+](=O)[O-]
inactive: [1] 2.95% | [2] -12.5% | [3] 21.7% | [4] 5.85% | [5] -7.55% | [6] 30.1%

COc1ccc2c(c1)C(N)CC2=O (stereo not given)
inactive: [1] 14% | [2] 7.7% | [3] 0.75% | [4] 8.75% | [5] 1.75% | [6] -12.9%

CCC(C#N)NC1CCN(Cc2ccccc2)CC1 (stereo not given)
inactive: [1] 1.3% | [2] -23.1% | [3] -2.05% | [4] 6.1% | [5] -7.75% | [6] 5.85%

O=C(c1ccco1)N(C(=S)N1CCN(c2ccccc2)CC1)c1ccccc1
inactive: [1] -79.7% | [2] -24.4% | [3] -35.5% | [4] -4.4% | [5] -18.1% | [6] -35.2%

CC(C)CCCC(C)C1CCC2(C)C3=C(CCC12C)C1(C)Cc2nonc2C(C)(C)C1CC3 (stereo not given)
inactive: [1] 20.9% | [2] 3.35% | [3] 3.3% | [4] 14.9% | [5] 0.55% | [6] 11.3%

O=C(CN1CCC(O)(c2ccccc2)CC1)N1CCN(/C=C/c2ccccc2)CC1
inactive: [1] -4% | [2] -0.45% | [3] -3.75% | [4] -10.6% | [5] -0.1% | [6] 10.8%

CCCCNC(=O)/C=C\C(=O)O
inactive: [1] 5.95% | [2] -10.3% | [3] -1.65% | [4] 2.75% | [5] -8.5% | [6] 1.45%

O=C(OCCN1CCOCC1)C1C[C@@H](O)CN1C(=O)c1ccc2c(c1)OCO2 (stereo not given in full)
inactive: [1] -10.8% | [2] -5.85% | [3] 7.7% | [4] 1.9% | [5] -14.2% | [6] 6.25%

COc1ccc(C2OC3=C(Nc4ccc(Cl)cc4N3)C2=O)cc1 (stereo not given)
inactive: [1] -1.9% | [2] 0.3% | [3] 6.65% | [4] 9.4% | [5] -9.3% | [6] 14.9%

CCOC(=O)C(=O)Nc1c(C)cccc1CC
inactive: [1] 0.15% | [2] -4.1% | [3] -5.05% | [4] -16.4% | [5] 6.2% | [6] -1.05%

FC(F)(F)c1cc(Nc2nc(-c3ccccc3)nc3c2C(=NCc2ccco2)OC3=NCc2ccco2)ccc1Cl
inactive: [1] 5% | [2] 14.6% | [3] 2.9% | [4] -6.35% | [5] -4.7% | [6] 9.75%

O=C1/C(=C/c2ccc(Br)cc2)CCC/C1=C\c1ccc(Br)cc1
inactive: [1] 24.2% | [2] 13% | [3] 0.25% | [4] -15.8% | [5] -11.9% | [6] 13.9%

CN(C)/N=N/c1nc2c(c(=O)n(C)c(=O)n2C)n1C
inactive: [1] -2.25% | [2] 20.2% | [3] -8.8% | [4] 5.05% | [5] -5.4% | [6] 15.7%

COc1cc2c(C)cc(=O)oc2c(OCC(O)CN2CCCC2)c1OC (stereo not given)
inactive: [1] -0.75% | [2] 14% | [3] -5.75% | [4] 1.35% | [5] -4.35% | [6] -5.25%

CC(C)CCCC(C)C1CCC2C3CC=C4CC(OP(=O)(N5CC5)N5CC5)CCC4(C)C3CCC12C (stereo not given)
inactive: [1] 26.8% | [2] 1.4% | [3] 11.4% | [4] 19.3% | [5] -4.1% | [6] 12.2%

CC1(C)NC(=S)NC1=S
inactive: [1] 5.4% | [2] -6.9% | [3] -13.9% | [4] -26.9% | [5] -4.45% | [6] -4.35%

Nc1nc(N)nc(CNc2c(Br)cc(Br)cc2Br)n1
inactive: [1] 12% | [2] 24.6% | [3] 16.5% | [4] -9.25% | [5] -10.2% | [6] 4.95%

COc1cc2ccc1-c1cc(ccc1O)CC1c3cc4c(cc3CCN1C)Oc1c(OC)cc3c(c1O4)C(C2)N(C)CC3 (stereo not given)
inactive: [1] 1% | [2] -7.15% | [3] -18.5% | [4] -1.7% | [5] -6.15% | [6] 0.25%

O=C(c1nc2ccc([N+](=O)[O-])cc2[nH]c1=O)C(O)c1ccc([N+](=O)[O-])cc1 (stereo not given)
inactive: [1] -1.9% | [2] -6.2% | [3] 12.9% | [4] 10.1% | [5] -25.4% | [6] 31.5%

[B]C(=O)NC(CC(C)C)C(=O)NCC(=O)NC1c2ccsc2C(=O)C1O (stereo not given) (tested in a mixture with another compound)
inactive: [1] -23.5% | [2] 3.95% | [3] -23.8% | [4] -8.45% | [5] 0% | [6] 2.05%

CCOC(=O)c1ccc(C)cc1F
inactive: [1] -1.85% | [2] 2.3% | [3] 0.2% | [4] -38.6% | [5] -7.8% | [6] 7.65%

CCOC(=O)/C(Cl)=C1\SN(C(=O)OCC)N=C1C
inactive: [1] -7.65% | [2] -3.7% | [3] -11.4% | [4] 54.7% | [5] 3.8% | [6] 3.65%

O=C(O)CCCc1ccc2c(c1)CC1(C2)Cc2cc3c(cc2C1)CCCC3
inactive: [1] -11.7% | [2] -32.4% | [3] -16.9% | [4] 24.2% | [5] 18.4% | [6] 7.4%

O=C(O)[C@@H]1OCCOCCO[C@@H](C(=O)O)[C@H](C(=O)O)OCCOCCO[C@H]1C(=O)O
inactive: [1] 14.7% | [2] 0.05% | [3] -8.05% | [4] 14.4% | [5] 2.25% | [6] -6.4%

CC(C)CNc1ncnc2c1cnn2C
inactive: [1] -1.65% | [2] 2.9% | [3] -1.65% | [4] -3.15% | [5] 9.8% | [6] -8.45%

COc1ccc(-c2nc(-c3cc4c(ccc5ccccc54)oc3=O)cs2)cc1
inactive: [1] 24.4% | [2] 18.5% | [3] 1.45% | [4] 15% | [5] 0.9% | [6] -41.5%

c1ccc(-c2cc[c]([Sn]([c]3ccccc3)([c]3ccccc3)[c]3ccccc3)cc2)cc1
active: [1] 95.2% | [2] 98.5% | [3] 96.8% | [4] 99.2% | [5] 99% | [6] 98.2%

Cc1cc(C)c(OC(=O)c2ccc(C(=O)Oc3c(C)cc(C)cc3C)cc2)c(C)c1
inactive: [1] 13.8% | [2] -1.65% | [3] -4.85% | [4] 0.25% | [5] -1.6% | [6] 14.9%

FC(F)(F)C(F)(F)C(F)(F)c1nnnn1-c1ccccc1
inactive: [1] 10.8% | [2] -0.8% | [3] -17.1% | [4] 3.3% | [5] -13.3% | [6] -17.1%

CC(C)=CC(=O)OC(C)(C)C
inactive: [1] 11.4% | [2] 1.65% | [3] 3.35% | [4] 6.1% | [5] 7.05% | [6] 23.7%

CC1(C(O)(c2ccccc2)c2ccccc2)CC1(c1ccccc1)c1ccccc1 (stereo not given)
inactive: [1] -21.4% | [2] -2.4% | [3] -10.9% | [4] -8.05% | [5] 1.3% | [6] -2.3%

Cc1ccc(-c2c(C#N)c(S)n(NS(=O)(=O)c3ccc(C)cc3)c(=O)c2C#N)cc1
inactive: [1] 46.1% | [2] 57.3% | [3] 59.9% | [4] 28.6% | [5] 39.6% | [6] 59.9%

COC(=O)c1cccc2c(N)c(N)cc(C(=O)OC)c12
inactive: [1] 17.5% | [2] 18.2% | [3] 24.8% | [4] 28.2% | [5] 9.3% | [6] 31.4%

CC1(C)C2CCC1(C)C(S)C2 (stereo not given)
inactive: [1] 7.5% | [2] -1% | [3] -2.75% | [4] -57.1% | [5] -2% | [6] 11.9%

CCCCCCCCCCCCCCCC(=O)Oc1ccc(C(=S)N2CCOCC2)cc1
inactive: [1] 20.8% | [2] 1.25% | [3] 2.4% | [4] 2.9% | [5] 5.05% | [6] 13.9%
